In all, about 35,000 sequences were measured (“fluorescence intensity (a.u.)”: median about 10,000, highest 2% from about 52,000 on). The list comes from a sample in which the highest values are over-represented; it also holds similar and randomly drawn sequences.
Biological target: T1, OsWOX13 (Oryza sativa, UniProt Q5QMM3 1-267)
T1 sequence: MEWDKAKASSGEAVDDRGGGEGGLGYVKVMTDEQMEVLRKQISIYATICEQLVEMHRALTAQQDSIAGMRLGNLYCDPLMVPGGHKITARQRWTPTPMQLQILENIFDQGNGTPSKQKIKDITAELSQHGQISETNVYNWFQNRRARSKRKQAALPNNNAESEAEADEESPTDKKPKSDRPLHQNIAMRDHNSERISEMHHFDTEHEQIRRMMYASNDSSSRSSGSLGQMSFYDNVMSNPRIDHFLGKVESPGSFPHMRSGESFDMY
Test: protein-binding microarray (RPBM); PBS, 2% BSA, 51.3 ng/ul salmon testes DNA, 50 uM zinc acetate, 200 nM TF, 25 C, 1 h; high values mean tight binding
Conditions: protein: recombinant; tags: N-terminal polyhistidine and DsRed monomer fusion (pET32a); label: CyDye5-dUTP incorporated in the synthesized complementary strand; 3' TTTTT single-stranded linker to array surface; dsDNA, one strand shown
In short: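 Using Ni–NTA, transcription factors fused N-terminally to polyhistidine and DsRed were purified after expression in E. coli BL21-CodonPlus. These were incubated at 200 nM with a blocked, double-stranded custom Agilent array for 1 h at 25 °C in a buffer containing 50 µM zinc acetate, and the array was washed. The binding signal is per-feature fluorescence intensity (arbitrary units) on an Axon 4000B scanner.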

Q: “TACCTCGCGACTAATTGGGCCTCCACTAACACCTAGATTCCGGAGTCACCTAGTGCAG” was tested. Which binding signal did it give?
A: The binding signal was 4340 fluorescence intensity (a.u.).

Q: Which binding signal does the source give for “ATTAATTATTAATTTACTTTTGACAATTACTAATTAGCCACGGAGTCACCTAGTGCAG” here?
A: Its binding signal is 56700 fluorescence intensity (a.u.).

Q: How did the binding signal turn out when “TTAATTAGGAGATATTGATTGATAAACGTACCTCTTGGTGCGGAGTCACCTAGTGCAG” was run?
A: The binding signal was 65300 fluorescence intensity (a.u.).

Q: Which binding signal does the source give for “ATGGAATTGATTAGAAGCCAGCCAGGCAGGGGAGGGTCGTCGGAGTCACCTAGTGCAG” here?
A: Its binding signal is 33900 fluorescence intensity (a.u.).

Q: “GTAGGAACACTAATTAATCACTCATTGATATGTGTAATCCCGGAGTCACCTAGTGCAG” was tested. Which binding signal did it give?
A: Its binding signal is 14700 fluorescence intensity (a.u.).

Q: For “TGTGTGTGTTTTAATTAATTAACATTTATATAAATATGAACGGAGTCACCTAGTGCAG”, which binding signal is on record?
A: Its binding signal is 14100 fluorescence intensity (a.u.).

Q: Which binding signal does the source give for “CCAAATTCATCTTAATGTTTGATTATGATCAGCATCTTATCGGAGTCACCTAGTGCAG” here?
A: Its binding signal is 4610 fluorescence intensity (a.u.).

Q: How did the binding signal turn out when “ACGTAATTATAATTTATTTTGTTATGAGTTGGTTTATCACCGGAGTCACCTAGTGCAG” was run?
A: Its binding signal is 62600 fluorescence intensity (a.u.).

Q: How did the binding signal turn out when “AGTAGTTAATTGGATTGGGCCGGGCCCACCGGCCCACGGCCGGAGTCACCTAGTGCAG” was run?
A: Its binding signal is 30300 fluorescence intensity (a.u.).

Q: For “AAAACCATCATCAATCAGCCGATCCTGATGTTGTCCCTGCCGGAGTCACCTAGTGCAG”, which binding signal is on record?
A: Its binding signal is 25100 fluorescence intensity (a.u.).

Q: “CTTAAATTGATTTATTTTGGAACGGAGAGAGTAATATGCACGGAGTCACCTAGTGCAG” was tested. Which binding signal did it give?
A: The binding signal was 53500 fluorescence intensity (a.u.).

Q: “CGTGGTCTCTAATTTGTTTTGTTCGTTCTCCTTTCTTGTTCGGAGTCACCTAGTGCAG” was tested. Which binding signal did it give?
A: The binding signal was 4660 fluorescence intensity (a.u.).

Q: How did the binding signal turn out when “GAAACGTGATTCAAATGATTATTCAGGTACAATAATCTTACGGAGTCACCTAGTGCAG” was run?
A: Its binding signal is 8070 fluorescence intensity (a.u.).

Q: Which binding signal does the source give for “TATTAGATTGGCTATAGATGAATTGGAGCTAGTAGTTGGCCGGAGTCACCTAGTGCAG” here?
A: Its binding signal is 46700 fluorescence intensity (a.u.).

Q: For “GCCGGGAGGGAGGGAGGGAGGGAGGGAGGGAGACCCCGCACGGAGTCACCTAGTGCAG”, which binding signal is on record?
A: Its binding signal is 9960 fluorescence intensity (a.u.).

Q: Which binding signal does the source give for “GCAAGTGTGATTGATCATTACTTGCTTGGTCTGATGGTTGCGGAGTCACCTAGTGCAG” here?
A: Its binding signal is 48300 fluorescence intensity (a.u.).

Q: With “GGTATAACCTAAAGTTTATCCGTTTGTAGAGCGAATGTTTCGGAGTCACCTAGTGCAG” as the sequence, how does the binding signal read?
A: The binding signal was 14400 fluorescence intensity (a.u.).

Q: With “CACATACTATACTACATTAATTATATTCTGATGAAATCCGCGGAGTCACCTAGTGCAG” as the sequence, how does the binding signal read?
A: The binding signal was 4130 fluorescence intensity (a.u.).

Q: “ATGGGCCACGGGCCCACGGACCATACGCATAGGATTCAACCGGAGTCACCTAGTGCAG” was tested. Which binding signal did it give?
A: Its binding signal is 59500 fluorescence intensity (a.u.).

Q: With “TACTCTTAGATTGAACAGGCTTCTGGCTCAAAACTTTTGACGGAGTCACCTAGTGCAG” as the sequence, how does the binding signal read?
A: Its binding signal is 8550 fluorescence intensity (a.u.).

Q: With “GCAGAAATGATTGCACTTCAATTATTGAGTAAAACAGATTCGGAGTCACCTAGTGCAG” as the sequence, how does the binding signal read?
A: Its binding signal is 30000 fluorescence intensity (a.u.).

Q: “CACAGACACATTTGGTTAATTACATACCTTGTACACTTCACGGAGTCACCTAGTGCAG” was tested. Which binding signal did it give?
A: Its binding signal is 6260 fluorescence intensity (a.u.).

Q: Which binding signal does the source give for “CCATATAATTATGCTTGTTATTATGTGACAAAGAGCGGGTCGGAGTCACCTAGTGCAG” here?
A: Its binding signal is 25400 fluorescence intensity (a.u.).

Q: For “TTCATATAATTTATAAGGGACATAATGTAATCACCCTATACGGAGTCACCTAGTGCAG”, which binding signal is on record?
A: Its binding signal is 10300 fluorescence intensity (a.u.).

Q: Which binding signal does the source give for “GTAAATATTAATGAATTGCTTGTTTATGTTTAAATAAATGCGGAGTCACCTAGTGCAG” here?
A: Its binding signal is 4960 fluorescence intensity (a.u.).

Q: “ACTGATGAAATATCAAAGTGATTGTCAGACAAAGCGCCATCGGAGTCACCTAGTGCAG” was tested. Which binding signal did it give?
A: The binding signal was 25800 fluorescence intensity (a.u.).

Q: For “CTCTCTAGTAATTATCCATGTGCTCGTCTGGTTGGATTGGCGGAGTCACCTAGTGCAG”, which binding signal is on record?
A: The binding signal was 5240 fluorescence intensity (a.u.).

Q: “TCTAATTGAAATTATTGTGTTTATGTATAAAGACAAATACCGGAGTCACCTAGTGCAG” was tested. Which binding signal did it give?
A: Its binding signal is 24900 fluorescence intensity (a.u.).

Q: “AGATAATTGTGAAATAATTATATTGCGATTTGATAAAGTACGGAGTCACCTAGTGCAG” was tested. Which binding signal did it give?
A: The binding signal was 14700 fluorescence intensity (a.u.).

Q: For “AGCCTAATTAATCTATAATTAGAGAATGTTTACTGTAGCACGGAGTCACCTAGTGCAG”, which binding signal is on record?
A: Its binding signal is 46200 fluorescence intensity (a.u.).

Q: How did the binding signal turn out when “TTAATTGATTCCATGAAGGTATAATGATACTTTTATGGTACGGAGTCACCTAGTGCAG” was run?
A: Its binding signal is 65000 fluorescence intensity (a.u.).

Q: How did the binding signal turn out when “TTCAATTGATATAGACACAGATCTATGTGATTCACTGACACGGAGTCACCTAGTGCAG” was run?
A: The binding signal was 21700 fluorescence intensity (a.u.).

Q: “TTGATTGCCTCAGGTGGTCCGGACACCGTCTCAACATCCACGGAGTCACCTAGTGCAG” was tested. Which binding signal did it give?
A: Its binding signal is 17700 fluorescence intensity (a.u.).

Q: For “TGGAAGAAATTGATGTAATGCTCTGGCCTTTTCATGGATACGGAGTCACCTAGTGCAG”, which binding signal is on record?
A: Its binding signal is 8100 fluorescence intensity (a.u.).

Q: For “ATCTAAATTGTTTTAGATTTGTGCACAAGAACAAAAGAGACGGAGTCACCTAGTGCAG”, which binding signal is on record?
A: Its binding signal is 16800 fluorescence intensity (a.u.).

Q: For “TGTTTTACCCTGATTGCGTGAAGTGAAACTATTATTCAGGCGGAGTCACCTAGTGCAG”, which binding signal is on record?
A: The binding signal was 3550 fluorescence intensity (a.u.).

Q: “GCTTAATTAATTGATTCAGAAAATAAAATAGTGAAATAACCGGAGTCACCTAGTGCAG” was tested. Which binding signal did it give?
A: The binding signal was 33400 fluorescence intensity (a.u.).

Q: “CCGGGGATTGATTTGCCGAGTGTATTATTGATCGTATGATCGGAGTCACCTAGTGCAG” was tested. Which binding signal did it give?
A: The binding signal was 53500 fluorescence intensity (a.u.).

Q: With “CCAAACAGATTGAACTCGACGATTGGACGAATACGGCGATCGGAGTCACCTAGTGCAG” as the sequence, how does the binding signal read?
A: The binding signal was 58900 fluorescence intensity (a.u.).

Q: With “CAGACTGACAAGTGACAAGCAGAGGGCATCTCAGTACGCGCGGAGTCACCTAGTGCAG” as the sequence, how does the binding signal read?
A: The binding signal was 3390 fluorescence intensity (a.u.).

Q: Which binding signal does the source give for “ATTCTTAAATTGTTTTAACTAATACTTAATCAGCCATGAACGGAGTCACCTAGTGCAG” here?
A: Its binding signal is 7790 fluorescence intensity (a.u.).

Q: For “AATTAACGGAGGAAACTCCAATCAGATACGCAGACGGACACGGAGTCACCTAGTGCAG”, which binding signal is on record?
A: Its binding signal is 8430 fluorescence intensity (a.u.).
